# PubChem BioAssay (Tox21)
# Several values for one entry are separate records, joined by “and”; a condition that tells them apart may be missing. Identical values can stand only once. Inconclusive results are not listed. Entries that show only a call come without a potency. Where a structure was tested more than once in an assay, its records may differ in their call. Activity calls are given as the source filed them. Unless noted, calls come from the whole dose curve; as a rule, active = well fitted curve in the direction sought with a large enough effect in the repeat runs; inconclusive = weak or mixed curves; inactive = no such curve, though single readings can be large; an effect the other way counts as inactive or inconclusive.
# Legend:
# [1] = Human pregnane X receptor (PXR) small molecule agonists, qHTS cell viability counter screen (AID 1346977); note: nearly all actives have a fitted effect of over 50% in size; note: potency is the fitted concentration of half-maximal effect
# Method in brief: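 PXR-Luc HepG2, 2,000 cells/well, 5% charcoal-stripped FBS; 5hr settle; cpd 24hr, 37C/5% CO2; CellTiter-Fluor at 23hr, read 1hr later (fluorescence).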
# [2] = Caspase-3/7 induction in HepG2 cells by small molecules, qHTS assay (AID 1346978); note: nearly all actives have a fitted effect of over 15% in size
# Method in brief: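 Wild-type HepG2 cells, 2,000/well, settled 5 hr at 37 C and 5% CO2, then compound-treated for 17 hr; caspase-3/7 activity read by luminescent Caspase-Glo 3/7 after 30 min at room temperature.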
# [3] = Caspase-3/7 induction in CHO-K1 cells by small molecules, qHTS cell viability counter screen (AID 1346979); note: nearly all actives have a fitted effect of over 35% in size; note: potency is the fitted concentration of half-maximal effect
# Method in brief: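 Cells (CHO-K1, wild type) are plated at 1,500 per well and incubated 5hr. Test compounds in DMSO are then pinned in, followed by 16hr at 37C and 5% CO2. Viability is read by CellTiter-Fluor fluorescence after 1hr.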
# [4] = Caspase-3/7 induction in CHO-K1 cells by small molecules, qHTS assay (AID 1346980); note: nearly all actives have a fitted effect of over 15% in size
# Method in brief: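 Wild-type CHO-K1 cells exposed to compounds for 17hr at 37 C, 5% CO2. Caspase-3/7 activity then measured by Caspase-Glo 3/7 luminescence after 30min at room temperature.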
# [5] = Caspase-3/7 induction in HepG2 cells by small molecules, qHTS cell viability counter screen (AID 1346981); note: nearly all actives have a fitted effect of over 30% in size; note: potency is the fitted concentration of half-maximal effect
# Method in brief: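 The parent HepG2 line is plated at 2,000 cells per well and rested 5 hr before compound pinning from DMSO stocks. Following a 16-hr treatment at 37 C, a fluorogenic live-cell substrate (CellTiter-Fluor) reports viability after 1 hr.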
# [6] = target: Nuclear receptor subfamily 1 group I member 2 (Homo sapiens) (UniProt O75469); experiment: Human pregnane X receptor (PXR) small molecule agonists, qHTS assay (AID 1346982); note: nearly all actives have a fitted effect of over 35% in size; note: potency is the fitted concentration of half-maximal effect
# Sequence of Nuclear receptor subfamily 1 group I member 2 (Homo sapiens) (O75469 whole entry, looked up): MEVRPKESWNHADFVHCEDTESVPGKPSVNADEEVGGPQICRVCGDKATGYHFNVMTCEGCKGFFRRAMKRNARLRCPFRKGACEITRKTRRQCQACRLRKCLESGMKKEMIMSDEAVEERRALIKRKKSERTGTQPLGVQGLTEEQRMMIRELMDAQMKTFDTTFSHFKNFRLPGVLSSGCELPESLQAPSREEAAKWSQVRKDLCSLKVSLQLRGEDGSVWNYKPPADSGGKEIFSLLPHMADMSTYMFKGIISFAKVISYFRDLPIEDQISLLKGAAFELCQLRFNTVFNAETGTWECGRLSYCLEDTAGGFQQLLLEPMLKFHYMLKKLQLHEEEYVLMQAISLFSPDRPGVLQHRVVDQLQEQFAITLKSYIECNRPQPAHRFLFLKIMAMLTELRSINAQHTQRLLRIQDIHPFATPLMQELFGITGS
# Method in brief: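 After plating in 5% charcoal-stripped FBS and a 5 hr rest, PXR-Luc HepG2 cells received compounds in DMSO. Following 24 hr at 37 C, ONE-Glo was added and light output read.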
# [7] = target: Cytochrome P450 2D6 (Homo sapiens) (UniProt P10635); experiment: Cytochrome P450 Family 2 Subfamily D Member 6 (CYP2D6) small molecule antagonists: luciferase reporter qHTS assay (AID 1671196); note: nearly all actives have a fitted effect of over 50% in size; note: potency is the fitted concentration of half-maximal effect
# Sequence of Cytochrome P450 2D6 (Homo sapiens) (P10635 whole entry, looked up): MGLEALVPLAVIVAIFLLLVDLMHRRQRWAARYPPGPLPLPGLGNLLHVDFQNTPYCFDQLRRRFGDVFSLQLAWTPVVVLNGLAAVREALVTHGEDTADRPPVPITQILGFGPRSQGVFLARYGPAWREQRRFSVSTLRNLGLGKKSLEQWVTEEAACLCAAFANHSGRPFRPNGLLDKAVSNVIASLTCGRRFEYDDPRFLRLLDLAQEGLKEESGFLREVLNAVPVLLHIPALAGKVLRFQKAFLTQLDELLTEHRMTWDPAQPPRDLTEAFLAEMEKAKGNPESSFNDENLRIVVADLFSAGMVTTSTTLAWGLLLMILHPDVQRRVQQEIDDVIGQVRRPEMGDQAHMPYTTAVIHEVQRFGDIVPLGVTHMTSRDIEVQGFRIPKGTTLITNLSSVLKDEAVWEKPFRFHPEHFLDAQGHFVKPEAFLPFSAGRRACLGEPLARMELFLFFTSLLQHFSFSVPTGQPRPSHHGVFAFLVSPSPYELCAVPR
# Method in brief: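 Quantitative HTS of Tox21 chemicals against CYP2D6 using a luminescent proluciferin substrate. After NADPH addition, 1 h room-temperature reaction; luminescence recorded 20 min post detection reagent.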
# [8] = target: Cytochrome P450 2C19 (Homo sapiens) (UniProt P33261); experiment: Cytochrome P450 Family 2 Subfamily C Member 19 (CYP2C19) small molecule antagonists: luciferase reporter qHTS assay (AID 1671197); note: nearly all actives have a fitted effect of over 65% in size; note: potency is the fitted concentration of half-maximal effect
# Sequence of Cytochrome P450 2C19 (Homo sapiens) (P33261 whole entry, looked up): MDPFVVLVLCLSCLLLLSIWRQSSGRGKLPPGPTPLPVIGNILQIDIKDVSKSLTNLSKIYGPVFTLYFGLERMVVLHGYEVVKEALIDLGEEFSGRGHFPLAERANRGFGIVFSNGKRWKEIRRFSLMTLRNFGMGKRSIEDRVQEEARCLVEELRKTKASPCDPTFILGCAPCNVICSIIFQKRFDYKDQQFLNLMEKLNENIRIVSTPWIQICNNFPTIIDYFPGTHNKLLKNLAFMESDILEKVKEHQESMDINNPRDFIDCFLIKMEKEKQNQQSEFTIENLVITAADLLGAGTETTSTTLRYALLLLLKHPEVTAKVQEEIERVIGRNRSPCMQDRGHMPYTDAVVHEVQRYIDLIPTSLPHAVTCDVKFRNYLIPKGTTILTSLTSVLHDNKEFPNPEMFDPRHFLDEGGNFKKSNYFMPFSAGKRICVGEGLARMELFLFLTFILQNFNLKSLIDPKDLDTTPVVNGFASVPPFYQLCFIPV
# Method in brief: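 Compounds were tested on CYP2C19 activity via proluciferin conversion to luciferin. The 37C, 1 h reaction followed NADPH addition; detection reagent stopped it.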
# [9] = target: Cytochrome P450 2C9 (Homo sapiens) (UniProt P11712); experiment: Cytochrome P450 Family 2 Subfamily C Member 9 (CYP2C9) small molecule antagonists: luciferase reporter qHTS assay (AID 1671198); note: nearly all actives have a fitted effect of over 50% in size; note: potency is the fitted concentration of half-maximal effect
# Sequence of Cytochrome P450 2C9 (Homo sapiens) (P11712 whole entry, looked up): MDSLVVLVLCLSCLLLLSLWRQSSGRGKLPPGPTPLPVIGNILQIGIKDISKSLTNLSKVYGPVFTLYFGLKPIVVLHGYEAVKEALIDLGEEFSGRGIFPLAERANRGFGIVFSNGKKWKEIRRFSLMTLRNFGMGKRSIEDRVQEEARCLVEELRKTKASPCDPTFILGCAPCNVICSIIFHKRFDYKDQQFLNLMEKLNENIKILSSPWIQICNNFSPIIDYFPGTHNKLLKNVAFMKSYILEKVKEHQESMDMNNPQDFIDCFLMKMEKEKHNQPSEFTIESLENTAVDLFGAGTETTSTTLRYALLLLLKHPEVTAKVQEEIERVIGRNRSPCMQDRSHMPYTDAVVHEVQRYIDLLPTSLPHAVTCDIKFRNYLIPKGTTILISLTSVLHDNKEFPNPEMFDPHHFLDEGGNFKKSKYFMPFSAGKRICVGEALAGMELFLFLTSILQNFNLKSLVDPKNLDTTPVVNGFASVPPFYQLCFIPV
# Method in brief: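 P450-Glo proluciferin substrate with CYP2C9 enzyme; 10 min RT preincubation, then NADPH regeneration 1 h at 37C; luciferin detection reagent 20 min RT, luminescence in relative luminescence units.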
# [10] = target: Cytochrome P450 1A2 (Homo sapiens) (UniProt P05177); experiment: Cytochrome P450 Family 1 Subfamily A Member 2 (CYP1A2) small molecule antagonists: luciferase reporter qHTS assay (AID 1671199); note: nearly all actives have a fitted effect of over 50% in size; note: potency is the fitted concentration of half-maximal effect
# Sequence of Cytochrome P450 1A2 (Homo sapiens) (P05177 whole entry, looked up): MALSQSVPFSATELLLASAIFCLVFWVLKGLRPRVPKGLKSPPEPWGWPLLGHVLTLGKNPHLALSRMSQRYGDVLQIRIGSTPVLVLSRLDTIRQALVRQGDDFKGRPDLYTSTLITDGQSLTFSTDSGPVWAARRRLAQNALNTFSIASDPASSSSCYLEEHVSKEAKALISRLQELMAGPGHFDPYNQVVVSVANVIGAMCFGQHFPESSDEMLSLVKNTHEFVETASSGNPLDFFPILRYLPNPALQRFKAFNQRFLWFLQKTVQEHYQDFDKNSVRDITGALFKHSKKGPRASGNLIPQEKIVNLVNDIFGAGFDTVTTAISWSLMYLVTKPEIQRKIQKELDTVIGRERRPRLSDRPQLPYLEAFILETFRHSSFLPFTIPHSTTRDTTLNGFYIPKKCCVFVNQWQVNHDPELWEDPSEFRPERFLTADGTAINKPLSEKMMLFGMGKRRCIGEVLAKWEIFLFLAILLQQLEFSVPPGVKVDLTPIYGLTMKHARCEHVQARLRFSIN
# Method in brief: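 Quantitative high-throughput format using the P450-Glo CYP1A2 system. Reaction initiated by NADPH regeneration solution, 1 h at room temperature, then stopped with detection reagent; luminescence measured 20 min later.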
# [11] = target: Voltage-gated inwardly rectifying potassium channel KCNH2 (Homo sapiens) (UniProt Q12809); experiment: Human Ether-a-go-go-Related Gene (hERG) channel small molecule antagonists: fluorescence cell-based qHTS assay (AID 1671200)
# Sequence of Voltage-gated inwardly rectifying potassium channel KCNH2 (Homo sapiens) (Q12809 whole entry, looked up): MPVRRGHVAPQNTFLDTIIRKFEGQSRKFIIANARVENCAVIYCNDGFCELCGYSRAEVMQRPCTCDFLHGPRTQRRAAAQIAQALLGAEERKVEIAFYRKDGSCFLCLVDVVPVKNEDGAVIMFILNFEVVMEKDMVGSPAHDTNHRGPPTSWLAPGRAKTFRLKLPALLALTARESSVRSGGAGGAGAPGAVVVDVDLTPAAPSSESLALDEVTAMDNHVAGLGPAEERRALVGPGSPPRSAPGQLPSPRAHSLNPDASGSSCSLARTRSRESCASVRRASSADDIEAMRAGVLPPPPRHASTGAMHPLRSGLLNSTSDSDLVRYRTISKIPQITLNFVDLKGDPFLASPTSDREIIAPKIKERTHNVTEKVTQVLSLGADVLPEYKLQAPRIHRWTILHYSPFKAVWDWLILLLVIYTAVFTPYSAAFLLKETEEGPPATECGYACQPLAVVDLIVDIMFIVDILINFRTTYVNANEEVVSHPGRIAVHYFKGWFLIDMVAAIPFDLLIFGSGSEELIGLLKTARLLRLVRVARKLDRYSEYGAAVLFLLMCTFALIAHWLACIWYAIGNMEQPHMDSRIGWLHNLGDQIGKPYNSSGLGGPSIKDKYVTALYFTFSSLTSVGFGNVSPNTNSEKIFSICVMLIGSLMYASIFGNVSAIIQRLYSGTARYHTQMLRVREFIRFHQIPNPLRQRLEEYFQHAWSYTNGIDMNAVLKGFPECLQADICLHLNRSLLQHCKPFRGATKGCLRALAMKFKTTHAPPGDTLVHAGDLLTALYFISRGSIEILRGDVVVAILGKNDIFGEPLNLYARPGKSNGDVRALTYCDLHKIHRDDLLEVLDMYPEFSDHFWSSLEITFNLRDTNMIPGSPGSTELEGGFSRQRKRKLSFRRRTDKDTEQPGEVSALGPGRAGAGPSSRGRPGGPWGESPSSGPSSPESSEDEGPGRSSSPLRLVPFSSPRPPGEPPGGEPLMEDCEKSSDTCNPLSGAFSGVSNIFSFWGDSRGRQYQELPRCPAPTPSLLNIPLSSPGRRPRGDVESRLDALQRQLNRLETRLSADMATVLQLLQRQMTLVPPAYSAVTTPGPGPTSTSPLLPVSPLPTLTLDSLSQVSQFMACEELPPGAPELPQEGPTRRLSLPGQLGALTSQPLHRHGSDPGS
# Method in brief: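 Channel function was assessed by thallium flux. Cells seeded the previous day and kept at 37 C took up FluxOR II dye over 1 h in the dark at room temperature, then sat another 10 min before stimulation.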
# [12] = target: Nuclear receptor subfamily 1 group I member 2 (Rattus norvegicus) (UniProt Q9R1A7); experiment: Rat pregnane X receptor (rPXR) activation by small molecules, qHTS assay (AID 1346983); details: rPXR luciferase reporter cells, One-Glo luminescence, 24 h; max activation: stronger effect = higher value; note: nearly all actives have a fitted effect of over 20% in size
# Sequence of Nuclear receptor subfamily 1 group I member 2 (Rattus norvegicus) (Q9R1A7 whole entry, looked up): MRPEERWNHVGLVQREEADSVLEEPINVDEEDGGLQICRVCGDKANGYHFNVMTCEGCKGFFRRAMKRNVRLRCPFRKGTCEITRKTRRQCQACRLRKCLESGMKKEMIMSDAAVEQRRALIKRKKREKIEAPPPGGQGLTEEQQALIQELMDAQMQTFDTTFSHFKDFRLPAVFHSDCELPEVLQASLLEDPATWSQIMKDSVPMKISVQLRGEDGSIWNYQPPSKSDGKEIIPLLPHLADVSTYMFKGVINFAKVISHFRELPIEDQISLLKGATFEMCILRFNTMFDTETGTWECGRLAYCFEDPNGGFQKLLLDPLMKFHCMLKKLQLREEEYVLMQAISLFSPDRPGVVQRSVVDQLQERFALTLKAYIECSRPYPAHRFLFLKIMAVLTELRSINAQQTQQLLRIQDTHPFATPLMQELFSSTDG
# Method in brief: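 Cell-based rPXR activation assay: rPXR cells, 2,000 per well, rested 5hr at 37 C, then exposed to compounds in DMSO for 24 hr at 37 C. Luciferase activity read by One-Glo luminescence after 30 min at room temperature.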
# [13] = target: Nuclear receptor subfamily 1 group I member 2 (Homo sapiens) (UniProt O75469); experiment: CYP3A4 induction through human pregnane X receptor (PXR) by small molecules, qHTS assay (AID 1346984); note: nearly all actives have a fitted effect of over 40% in size
# Method in brief: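 Human PXR activation is tracked via CYP3A4 promoter-luciferase in DPX-2 (HepG2) cells. Compounds treat cells for 24hr at 37C, and luminescence is read after One-Glo.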
# [14] = target: Cytochrome P450 3A4 (Homo sapiens) (UniProt P08684); experiment: Cytochrome P450 Family 3 Subfamily A Member 4 (CYP3A4) small molecule antagonists: luciferase reporter qHTS assay (AID 1671201); note: nearly all actives have a fitted effect of over 50% in size; note: potency is the fitted concentration of half-maximal effect
# Sequence of Cytochrome P450 3A4 (Homo sapiens) (P08684 whole entry, looked up): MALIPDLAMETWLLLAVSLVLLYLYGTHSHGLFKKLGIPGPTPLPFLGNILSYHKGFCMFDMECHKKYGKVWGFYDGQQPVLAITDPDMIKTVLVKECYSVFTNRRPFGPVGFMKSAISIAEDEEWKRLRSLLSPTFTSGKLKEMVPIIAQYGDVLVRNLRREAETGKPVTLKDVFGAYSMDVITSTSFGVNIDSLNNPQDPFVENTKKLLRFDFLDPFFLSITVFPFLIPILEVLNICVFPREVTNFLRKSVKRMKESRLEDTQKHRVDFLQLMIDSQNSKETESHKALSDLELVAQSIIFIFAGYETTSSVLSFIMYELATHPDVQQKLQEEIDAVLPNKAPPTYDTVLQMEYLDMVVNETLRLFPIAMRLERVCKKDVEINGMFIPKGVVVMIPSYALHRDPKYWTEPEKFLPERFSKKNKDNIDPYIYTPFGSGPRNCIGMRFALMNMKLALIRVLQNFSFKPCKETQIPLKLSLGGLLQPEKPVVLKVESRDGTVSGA
# Method in brief: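 Compounds in DMSO were pin-transferred onto CYP3A4 enzyme-substrate mix and held 10 min at room temperature. NADPH regenerating solution started the reaction for 1 h; luciferin detection reagent stopped it, and luminescence was read after 20 min.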
# [15] = target: Thyrotropin-releasing hormone receptor (Homo sapiens) (UniProt P34981); experiment: qHTS assay to identify small molecule agonists of the thyrotropin-releasing hormone receptor (TRHR) signaling pathway (AID 1346891; calls by dose curve; note: series mostly up to about 58 µM)
# Sequence of Thyrotropin-releasing hormone receptor (Homo sapiens) (P34981 whole entry, looked up): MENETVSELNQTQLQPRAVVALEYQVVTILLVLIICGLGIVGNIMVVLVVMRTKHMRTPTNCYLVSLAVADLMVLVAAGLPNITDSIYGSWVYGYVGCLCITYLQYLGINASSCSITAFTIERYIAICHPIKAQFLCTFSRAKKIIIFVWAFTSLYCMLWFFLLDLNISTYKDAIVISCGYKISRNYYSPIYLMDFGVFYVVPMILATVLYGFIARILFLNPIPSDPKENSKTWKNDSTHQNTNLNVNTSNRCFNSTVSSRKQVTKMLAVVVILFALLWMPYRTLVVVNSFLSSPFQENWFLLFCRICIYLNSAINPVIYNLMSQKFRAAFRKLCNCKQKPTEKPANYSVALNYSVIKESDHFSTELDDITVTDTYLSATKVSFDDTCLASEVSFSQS
# Method in brief: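 Intracellular calcium rise, read as fluorescence every second for 3 min, served as the agonist signal in dye-loaded HEK293 cells expressing TRHR; each compound ran at 15 concentrations in triplicate.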
SMILES,Potency [1],Potency [2],Potency [3],Potency [4],Potency [5],Potency [6],Potency [7],Potency [8],Potency [9],Potency [10],Potency [11],max activation [12],outcome [13],Potency [14],Potency [15]
CC(=O)CCc1ccccc1,inactive,inactive,inactive,inactive,inactive,inactive,inactive,81 µM (active) and inactive,inactive,inactive,inactive,,,,
C=C1CC[C@H](O)CC1=C/C=C1\CCC[C@]2(C)[C@@H]([C@H](C)/C=C/[C@H](C)C(C)C)CC[C@@H]12,inactive,inactive,54 µM (active) and 48.6 µM (active),,,34.1 µM (active) and 30.6 µM (active),,35.3 µM (active) and 25.2 µM (active),,,inactive,-1.33% (inactive),inactive,,
Cn1c([N+](=O)[O-])cnc1COC(N)=O,inactive,inactive,inactive,inactive,inactive,inactive,inactive,inactive,inactive,inactive,inactive,,,,
Cc1ccc(C(=O)O)o1,,inactive,inactive,inactive,inactive,inactive,inactive,inactive,inactive,inactive,inactive,,,inactive,
OC[C@@H](O)[C@@H](O)[C@H](O)[C@@H](O)CO,,inactive,inactive,inactive,inactive,inactive,inactive,inactive,inactive,inactive,inactive,,,inactive,
Nc1nc2ncc(CNc3ccc(C(=O)N[C@@H](CCC(=O)O)C(=O)O)cc3)nc2c(=O)[nH]1,inactive,inactive,inactive,inactive,inactive,inactive,inactive,56.4 µM (active) and inactive,inactive,,inactive,-0.844% (inactive),inactive,inactive,
CCCCC/C=C\C/C=C\CCCCCCCC(=O)OC,,inactive,inactive and 61.1 µM (active),inactive,inactive,67.8 µM (active) and 61.1 µM (active),35.6 µM (active),55.8 µM (active) and 11.2 µM (active),35.2 µM (active) and 7.96 µM (active),35.6 µM (active),,,,inactive and 7.1 µM (active),
CC(=O)[C@@]1(O)CC[C@H]2[C@@H]3CCC4=CC(=O)CC[C@]4(C)[C@H]3CC[C@@]21C,,inactive,inactive,inactive,inactive,,,,,,inactive,,,,inactive
CS(=O)(=O)Nc1ccc([N+](=O)[O-])cc1Oc1ccccc1,,inactive,54.5 µM (active),inactive,54.5 µM (active) and 29.8 µM (active),,,,,,,-5.28% (inactive),,,inactive
CC(C)(C)C(=O)C1C(=O)c2ccccc2C1=O,50.1 µM (active),inactive,27 µM (active) and 43.3 µM (active),inactive,60.5 µM (active),60.5 µM (active) and inactive,inactive,35.3 µM (active) and inactive,22.2 µM (active) and 25.2 µM (active),31.4 µM (active),,,,,
CS(=O)(=O)c1ccc([C@@H](O)[C@@H](CO)NC(=O)C(Cl)Cl)cc1,inactive,inactive,inactive,inactive,inactive,inactive,64.1 µM (active) and inactive,28.6 µM (active) and 17.4 µM (active),inactive,inactive,inactive,-0.108% (inactive),inactive,,
Oc1c(Cl)cc(Cl)c(Cl)c1Cl,,inactive,,inactive,,59.8 µM (active) and 54.5 µM (active),inactive,inactive,39.1 µM (active) and 28.3 µM (active),62 µM (active) and 63.3 µM (active),inactive,,,inactive,inactive
S=c1nc[nH]c2nc[nH]c12,,inactive,inactive,inactive,,inactive,inactive,69.2 µM (active) and 30.9 µM (active),34.7 µM (active),inactive,,-6.82% (inactive),inactive,inactive,inactive
C/C=C(C)/C=C/C=C(C)C,,inactive,,inactive,inactive,60.4 µM (active) and 27.3 µM (active),inactive,70.2 µM (active) and 79.6 µM (active),,39.9 µM (active),inactive,,,31.3 µM (active) and 35.6 µM (active),
